Test results from the supplement of paper PMC4954754.
± gives the uncertainty stated by the source.

System: HEK293T-Rex XBP1-RLuc
Assay: XBP1-RLuc splicing reporter activation, triplicate, relative to 500 nM thapsigargin (% of thapsigargin); higher = stronger IRE1/XBP1s reporter activation
Details: 6.8 µM; 18 h; screen: confirmation
Description: (§1)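 HEK293T-Rex cells stably expressing the ERSE-firefly luciferase (BiP promoter, ATF6-preferring) or XBP1-splicing Renilla luciferase (IRE1/XBP1s) reporter, 1536-well plates, compound at 6.8 µM for 18 hr at 37 °C; luminescence read […] and expressed as % activation = 100*(compound - median DMSO)/(median 500 nM thapsigargin - median DMSO). Primary screen was single-pass; confirmation screen in triplicate (mean ± SD).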

| SMILES | XBP1-RLuc splicing reporter activation |
| --- | --- |
| COc1cccc(Nc2nc(-c3ccc(OC)c(F)c3)cs2)c1 | 1.64 ± 0.88 |
| COc1ccc(Nc2nccn3c(-c4ccsc4)cnc23)cn1 | 3.91 ± 0.5 |
| O=[N+]([O-])c1ccc2nc(/C=C/c3ccccc3)[nH]c2c1 | 1.8 ± 0.81 |
| COc1ccc2c(Cl)c(C(=O)Nc3ccccc3C(N)=O)sc2c1 | 4.82 ± 1.1 |
| Cc1ccc(Nc2nc(N)c3ccccc3n2)cc1Cl | 8.06 ± 2.4 |
| O=C(N/N=C/c1ccc(Cl)cc1Cl)c1ccc(O)c(O)c1 | 10.6 ± 0.64 |
| COc1ccccc1OCC(=O)Nc1cc(C)ccc1O | 19.6 ± 1.9 |
| COc1cc(/C=C/c2ccc(O)c(OC)c2)ccc1O | 31.8 ± 2.2 |
| O=[N+]([O-])c1ccccc1NC(=S)N/N=C/c1ccc(O)c(O)c1 | 8.61 ± 0.81 |
| O=C(CCc1ccccc1)Nc1ccc(Cl)cn1 | 0.292 ± 0.79 |
| O=C(c1ccccc1)c1c(O)ccc2c(C(=O)c3ccccc3)c(O)ccc12 | 15.8 ± 2.8 |
| Cc1ccc(/C=C(\C#N)C(=O)Nc2cccc(Cl)c2)o1 | 0.278 ± 1.4 |
| CCCNc1ccnc(N2CCc3ccccc3C2)n1 | -1.35 ± 0.17 |
| Cc1nn(-c2ccc(F)cc2)c2ncc(C(=O)NCc3ccco3)c(Cl)c12 | 110 ± 9.1 |
| COc1cccc(C(=O)Nc2nc3ccc(C)cc3s2)c1 | 5.6 ± 0.99 |
| CC(C)c1ccc(NC(=O)/C=C/c2ccco2)cc1 | 4 ± 0.68 |
| COc1ccc(/C(C)=N/OC/C(O)=C(\C#N)c2nc3ccccc3[nH]2)cc1OC | 24.6 ± 1.4 |
| Cc1ccc(O)c(NC(=O)c2cc(C3CC3)on2)c1 | 13.9 ± 2.1 |

| SMILES | XBP1-RLuc splicing reporter activation |
| --- | --- |
| O=C(N/N=C/c1cccc(O)c1O)c1ccccc1I | 11.2 ± 0.69 |
| Nc1ccc(-c2nc3cc(N)c(Cl)cc3[nH]2)cc1 | 16 ± 1 |
| Cc1cc(C)nc(/N=C(\N)Nc2ccc(OCCC(C)C)cc2)n1 | 101 ± 1.1 |
| Cc1ccc(/C=N/NC(=O)c2cccc(Cl)c2)cc1 | 0.915 ± 0.53 |
| Nc1ccc2sc(-c3cc(Cl)c(N)c(Cl)c3)nc2c1 | 10.16 ± 0.093 |
| CCN(CC)c1ccc2cc(-c3nc4ccccc4n3C)c(=O)oc2c1 | 9.31 ± 0.79 |
| COC(=O)c1ccc2c(COC(C)=O)c(OC(C)=O)ccc2c1COC(C)=O | 24.5 ± 2.2 |
| CNC(=O)c1ccccc1Nc1cc(NC(=O)Cc2ccc(F)c(F)c2)ncc1C(F)(F)F | 91.3 ± 2.1 |
| CCC(=O)N(Cc1cc2cc(C)ccc2n2nnnc12)C1CCCC1 | 4.74 ± 0.41 |
| COC(=O)c1c(NC(=O)CCl)sc(C(=O)Nc2cccc([N+](=O)[O-])c2)c1C | 12.1 ± 0.46 |
| Cc1nc(-c2coc3c(O)c(O)ccc3c2=O)cs1 | 7.82 ± 0.28 |
| O=C(/C=C/c1ccco1)Nc1ccc(Br)cc1Cl | -0.469 ± 0.9 |
| Cc1ccc(O)c(-c2cc(-c3ccc(F)cc3)n[nH]2)c1 | 3.17 ± 2.6 |
| Nc1ccccc1NC(=O)c1ccc(Cl)cc1 | 10 ± 0.7 |
| O=C(NCCCn1ccnc1)c1cc(-c2cccs2)on1 | 7.54 ± 0.78 |
| N#Cc1c(NC(=O)c2cccc(F)c2)sc2c1CCC2 | 2 ± 0.56 |
| COc1ccc(NC(=O)/C(Cl)=C\c2ccccc2)cc1 | -0.467 ± 2.4 |
| O=C1c2cc(O)ccc2-c2ccc(O)cc21 | 17.8 ± 0.69 |

System: HEK293T-Rex ERSE-FLuc
Assay: ERSE-FLuc reporter activation, triplicate confirmation, relative to 500 nM thapsigargin (% of thapsigargin); higher = stronger ATF6/ERSE reporter activation
Details: 6.8 µM; 18 h; screen: confirmation
Description: as §1

| SMILES | ERSE-FLuc reporter activation |
| --- | --- |
| COc1ccc2c(Cl)c(C(=O)Nc3ccccc3C(N)=O)sc2c1 | 31.6 ± 1.1 |
| Cc1ccc(Nc2nc(N)c3ccccc3n2)cc1Cl | 34.8 ± 5.8 |
| COc1ccccc1OCC(=O)Nc1cc(C)ccc1O | 33.1 ± 6.4 |
| O=[N+]([O-])c1ccccc1NC(=S)N/N=C/c1ccc(O)c(O)c1 | 33.2 ± 4.3 |
| Nc1ccc(-c2nc3cc(N)c(Cl)cc3[nH]2)cc1 | 32.5 ± 3.7 |
| Cc1cc(C)nc(/N=C(\N)Nc2ccc(OCCC(C)C)cc2)n1 | 58.2 ± 6.3 |
| Nc1ccc2sc(-c3cc(Cl)c(N)c(Cl)c3)nc2c1 | 30.8 ± 2.4 |
| CCC(=O)N(Cc1cc2cc(C)ccc2n2nnnc12)C1CCCC1 | 33.5 ± 2.4 |
| N#Cc1c(NC(=O)c2cccc(F)c2)sc2c1CCC2 | 25.9 ± 3.9 |
